Bioassay records (PubChem)
Many of the other results were omitted from the sample, so hits are more common in it than they were.
Tgondii IFNg = blocks Toxoplasma gondii growth in the presence of IFN-gamma. Toxoplasma gondii growth in IFN-gamma-treated host cells; active compounds read low. activity change, negative = inhibition, % (test concentration not listed). actives 3.8% (n = 69,000); in the data active = activity change below about -70%, passing the limit was not always enough;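 note: host cells are HeLa cells infected with Toxoplasma gondii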
A number is an active result; n = inactive.

SMILES	Tgondii IFNg
O=C(COc1ccccc1)N1CCC2(CC1)Nc1ccc(Cl)cc1-n1cccc12	-84.1
CC1CCN(c2ncnc3c2cnn3CC(=O)NCc2cccnc2)CC1	n
COc1cc(OC)c(NC(=O)C(Sc2ccc(Cl)cc2)c2ccccc2)cc1Cl (centres undefined)	n
COCCC(=O)c1ccc2nnc3ncn(C4CCCC4)c3c2c1	n
COc1ccc(Cl)cc1C(=O)Nc1ccc2c(c1)CCC(=O)N2C	n
CCc1ccccc1-c1cccc(N2CCNCC2)n1	n
c1cc(-c2nc3c(c(NC4COC5(CCCCC5)C4)n2)CNC3)ccn1 (centres undefined)	n
c1ccc2c(-c3cc(NC4CCNCC4)nc4[nH]ccc34)n[nH]c2c1	-75
Cc1cc(C(=O)Nc2ccc(-c3nc(Cn4cccn4)c(C)o3)cc2)no1	-93
CCOc1cccc(C(=O)N2C[C@@H]3COC[C@]3(COCC3CC3)C2)c1	n
CC(C)CN1C[C@H]2C(=O)N(C)C3(CCN(C(=O)c4ccncn4)CC3)[C@H]2C1	n
CCn1cc(CN2CCN(C(=O)c3cc4c(F)cccc4[nH]3)CC2)c(C)n1	-108
FC(F)(F)Oc1ccc(C2=NCCc3sccc32)cc1	n
Cc1ccc(N2CC3(CCN(C(=O)Nc4ccc(F)cc4)C3)CC2=O)cc1 (centres undefined)	n
CCCCCCCCCCCCCCCC[N+](C)(C)CCN(Cc1ccc(OC)cc1)c1ncccn1	-84.2
COc1ccccc1N(Cc1nc(-c2ccccc2)oc1C)S(=O)(=O)c1ccccc1	n
COc1cccc(S(=O)(=O)Nc2ccc3c(c2)CCC(=O)N3CC(C)C)c1	n
O=C(NCC1CCOCC1)[C@@H]1CN(Cc2cccc(F)c2F)[C@@H]2CCO[C@H]21	n
CC(=O)N1CCN(c2nc(C)cc(C)n2)CC1	n
Fc1ccc(Nc2nc(SCc3ccc(Cl)cc3)nc3ccccc23)cc1F	n
CC(C)Cc1ccc(C(=O)C(C)N2CCN(c3ccc(C(F)(F)F)cn3)CC2)cc1 (centres undefined)	n
CCOc1ccc(C(=O)NCCc2sc(-c3ccc(OC)cc3)nc2C)cc1	n
O=C(/C=C/c1ccc(Cl)cc1)NCCc1ccccc1	n
Cc1nc(-c2cccc(F)c2)sc1CCNS(=O)(=O)c1ccc(Cl)s1	n
CCC(CN1CCOCC1)NC(=O)Cc1coc2cc(C)cc(C)c12 (centres undefined)	-81.9
SMILES	Tgondii IFNg
O=c1c2ccccc2n(Cc2ccc(F)cc2)c2ccccc12	-80.8
O=C(c1cc(C2CC2)[nH]n1)N1C[C@H]2CC=CC[C@H]2C1	n
O/N=C/c1ccc(-c2ccc(O)c(F)c2)c(Cl)c1O	-87.1
O=C(Nc1ccccc1)OCCSc1nc2ccccc2s1	n
c1cc(-c2ccc(-c3ncnc4ccsc34)cc2)[nH]n1	-82.3
COCCN(Cc1cnn(C)c1)C(=O)Cc1ccc(Cl)cc1	n
CCN1C(=O)N(Cc2cccc(OC)c2)C(=O)C12CCN(CC(c1ccccc1)c1ccccc1)CC2	n
O=C(COc1ccc(Cl)cc1)NCc1ccccc1	n
Cc1cc(C)c(S(=O)(=O)Nc2cccc(C(F)(F)F)c2)c(C)c1	n
COCCN(CCOC)C(=O)c1ccc2ccc(N3CCC(C)CC3)n2c1	-88.3
COC(=O)CN(c1cc(OC)ccc1OC)S(=O)(=O)c1ccccc1	n
CCN1C(=O)CCc2cc(NS(=O)(=O)c3ccc(C)c(F)c3)ccc21	-72.1
COc1ccc(C(=O)N2CCc3[nH]cnc3C23CCCCC3)cc1	n
Cc1ccc(S(=O)(=O)NCCc2sc(-c3cccc(F)c3)nc2C)s1	n
COc1cccc(-n2c(=O)c(C(=O)Nc3ccc(C)c(C)c3)c(O)c3cccnc32)c1	n
Cc1ccc(-c2nc(CCNC(=O)C(=O)Nc3c(C)cccc3C)cs2)cc1	n
O=C(C1CCOC1)N1CCN(C2Cc3ccccc3C2)CC1 (centres undefined)	n
CCC(=O)NCc1ccccc1-c1ccc2c(c1)OCCO2	n
CS(=O)(=O)NC1CCN(C(=O)c2ccccc2C2CCNC2)CC1 (centres undefined)	n
CCOc1c2ccccc2nc2ccccc12	-123
Cc1oc(C2CCN(S(=O)(=O)c3ccc(F)cc3)CC2)nc1C(=O)N1CCCC1	n
CCOC(=O)N1CCC2(CC1)OC(=O)C(C)=C2C(=O)Nc1ccc(F)cc1F	n
CN(C)CCn1c2c(ccc1=O)CCN(C(=O)c1cscn1)CC2	n
O=C(O)CSc1nc2ccccc2n1Cc1ccccc1	n
